Source: PubChem BioAssay
Compounds with a hit are over-represented: about 1.3% of the library has one in this group of screens.
FEN1 inh: inhibitors of human flap endonuclease 1; P39748; Recombinant FEN1 flap cleavage, fluorescence, 15 min; Potency, µM (highest dose often 114 µM), for the others: at the highest dose activity change, negative = inhibition, actives largely listed as inhibitors; 0.35% of 390,000 active; AID 588795; note: potency is the fitted concentration of half-maximal effect; % is set by controls: 0 for no effect and ±100 for the full control effect; nearly all actives have a fitted effect of over 65% in size
Target sequence (P39748 whole entry, looked up): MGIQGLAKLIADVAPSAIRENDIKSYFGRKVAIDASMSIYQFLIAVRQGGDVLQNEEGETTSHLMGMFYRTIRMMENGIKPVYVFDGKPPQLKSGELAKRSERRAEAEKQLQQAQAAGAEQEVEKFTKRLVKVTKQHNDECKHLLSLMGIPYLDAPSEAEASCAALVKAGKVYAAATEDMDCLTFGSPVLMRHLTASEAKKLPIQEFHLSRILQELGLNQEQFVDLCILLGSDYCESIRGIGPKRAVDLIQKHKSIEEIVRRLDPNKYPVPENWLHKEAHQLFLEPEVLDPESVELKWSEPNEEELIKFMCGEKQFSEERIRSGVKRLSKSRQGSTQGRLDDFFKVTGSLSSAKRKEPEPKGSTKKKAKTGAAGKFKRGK
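Compounds are tested as a concentration series against 10 nM FEN1; after a 15 min room-temperature preincubation, 50 nM substrate starts cleavage, with plate reads at 0 and 15 min. Normalized responses are fitted by a Hill equation.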
PGK inhibitor: blocks T. brucei phosphoglycerate kinase; P07378; PGK/GAPDH coupled, Kinase-Glo luminescence, 60 min; Potency, µM (top dose mostly 57.5 µM), inactives show at the highest dose activity change, negative = inhibition, most hits filed as inhibitors; 0.043% of 380,000 active; AID 602233; note: potency is the fitted concentration of half-maximal effect; % is set by controls: 0 for no effect and ±100 for the full control effect; nearly all actives have a fitted effect of over 60% in size
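Recombinant glycosomal PGK reaction used 1,3-bisphosphoglycerate generated in-well by GAPDH (100nM final) in 100mM TEA pH 7.6, 5mM MgCl2, 0.01% Tween-20. After 60 minutes at room temperature, ATP was read by Kinase-Glo Plus luminescence end-point.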
GRP78 ERSR act: inducers of ER stress response in human glioma cells; U87-MG GRP78 promoter luciferase reporter, 16 h; Potency, µM, for inactives: at the top dose activation, most hits filed as activators; 0.02% of 420,000 active; AID 602332; note: potency is the fitted concentration of half-maximal effect; series mostly up to about 76 µM; % of control where 0% means no effect; nearly all actives have a fitted effect of over 35% in size
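Stably transfected U87-MG glioma cells carrying a GRP78-based luciferase sensor; 16 h compound incubation. Luminescence end-point read 10 min after Bright-Glo addition at room temperature.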
PI5P4Ka inh: blocks human PI5P4K alpha kinase activity. max response, %. P48426. 1.2% of 330,000 active. PI5P4Kalpha enzyme, ADP-Glo luminescence, 60 min; hits give low values; active = max response of -50% or lower; inconclusive = between -30% and -50%; inactive = -30% or higher; note: value at the top dose of about 77 µM; % is set by controls: 0 for no effect and ±100 for the full control effect
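Quantitative HTS of the MLSMR library against PI5P4Kalpha with substrate. ATP added last at 5 microM final; room temperature, 60 minutes. Remaining ATP depleted, ADP converted and read as luminescence.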
WRN helicase inh: WRN helicase (human) inhibition; Potency, µM (titrated, usually from 114 µM), for inactives: at the highest dose activity change, negative = inhibition, actives largely listed as inhibitors; AID 651768; 0.46% of 360,000 active; WRN helicase unwinding, fluorescent forked duplex, kinetic; Q14191; note: potency is the fitted concentration of half-maximal effect; % is set by controls: 0 for no effect and ±100 for the full control effect; nearly all actives have a fitted effect of over 55% in size
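Kinetic fluorescence helicase assay: unwinding of a quenched forked DNA duplex (100 nM final) with 2 mM ATP final raises red fluorescence (525/598 nm). Compounds sat 15 min at room temperature with 20 nM WRN beforehand.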
Pin1 inh: inhibitors of human Pin1; Potency, µM (top dose mostly 115 µM), for inactives: top-dose activity, negative = inhibition, actives largely listed as inhibitors; Pin1 FP peptide displacement, HiFluor488, 10 min; 0.009% of 390,000 active; active = well fitted inhibition curve with a large enough effect in the polarisation, with a control signal flat, not every such curve was filed as active; inconclusive = small, poorly fitted or top-dose-only effect, or effect the other way, or a change in a side signal; inactive = no such curve, though single readings can be large or run the other way; the % refers to the polarisation; note: potency is the fitted concentration of half-maximal effect; % is set by controls: 0 for no effect and ±100 for the full control effect
Target sequence (Q13526 whole entry, looked up): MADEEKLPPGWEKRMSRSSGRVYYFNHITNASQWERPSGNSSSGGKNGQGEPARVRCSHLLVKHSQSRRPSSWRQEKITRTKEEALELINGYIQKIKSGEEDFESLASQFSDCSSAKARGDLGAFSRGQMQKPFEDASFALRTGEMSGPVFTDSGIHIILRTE
ADP-Glo interf: interferes with ADP-Glo detection without enzyme present. shares compounds with PI5P4Ka inh. ADP-Glo detection counter-screen, luciferase luminescence, no enzyme. Potency, µM (titrated, usually from 76.9 µM), for the others: at the highest dose activity change, negative = inhibition, usual class: inhibitors. 1,100 tested, under 10 active. AID 743285
Active calls of the source: *; i = inactive; ? = inconclusive; . = not tested or not shown; [ ] = remark or other dose. Unless noted, calls come from the whole dose curve; as a rule, active = well fitted curve in the direction sought with a large enough effect; inconclusive = small, poorly fitted or top-dose-only effect, or another doubt; inactive = no such curve, though single readings can be large; an effect the other way counts as inactive or inconclusive.

SMILES | FEN1 inh | PGK inhibitor | GRP78 ERSR act | PI5P4Ka inh | WRN helicase inh | Pin1 inh | ADP-Glo interf
CC(C)c1c(C(=O)N(C)C2CCN(C)CC2)cnn1-c1nccc(-c2ccco2)n1 | . | . | 1% | . | . | . | .
Cc1cc(=S)nc(-c2ccccn2)[nH]1 | 1% | -3% | 4% | -8 | -21% | -2% | .
Cc1ccn2c(=O)nc(SCC(=O)NCc3ccccc3Cl)nc2c1 | -7% | -11% | -3% | -59* | ? | ? | -4%
Cc1cc(C)cc(C(=O)NCCn2cc(C(=O)N3CCSCC3)nn2)c1 | . | . | 0% | . | . | . | .
Cc1cccc(CNC(=O)c2cnn(-c3nccc(-c4cccs4)n3)c2C2CC2)n1 | . | . | -5% | . | . | . | .
COc1cc(C(=O)Nc2scc(-c3ccccc3)c2C(=O)O)cc(OC)c1OC | -14% | i | 2% | -71* | -4% | -8% | -7%
O=C(Cn1cc(COc2ccc(Br)cc2[N+](=O)[O-])nn1)c1ccc(O)cc1 | 0% | i | -1% | -57* | -5% | ? | -8%
Cc1ccc(-c2csc(Nc3ccc(S(N)(=O)=O)cc3)n2)o1 | -14% | -18% | 4% | -65* | -33% | 13% | 1%
Cc1cccc(CNCCn2cc(C(=O)Nc3ccccc3)nn2)c1 | . | . | 4% | . | . | . | .
COc1ccc(NC(C)=O)cc1NC(=O)CSc1nc2ncccc2[nH]1 | -9% | 8% | -3% | -55* | ? | 1% | 3%
CS(=O)(=O)Oc1ccc(Br)c2cccnc12 | 21% | -1% | 1% | 0 | 5% | -6% | .
O=C1c2ccccc2C(=O)N1Cc1ccncc1 | . | . | . | . | . | -5% | .
O=C(Cn1cncn1)N1CCOc2ccc(CN3CCN(c4ccccc4)CC3)cc2C1 | . | . | -5% | . | . | . | .
COc1ccccc1CNc1nc(Nc2cccc(-c3cnco3)c2)c2sccc2n1 | . | . | -9% | . | -16% | . | -3%
O=C(Nc1ccc(Cl)cc1)Nc1ccc(Cl)c(C(F)(F)F)c1 | . | . | -3% | . | . | . | .
c1cncc(OC2CCN(Cc3ccc4c(c3)CN(Cc3ccc5c(c3)CCO5)CCO4)CC2)c1 | . | . | -4% | . | . | . | .
O=c1c2ccccc2nc2sc(Nc3ccc(Sc4ccccc4)cc3)nn12 | . | . | . | . | . | 35% | .
O=C(NCc1ccccc1)C(c1ccccc1)n1c(=O)c(-c2ccco2)nc2ccccc21 (stereo not given) | . | . | . | -64* | -17% | . | -4%
Cc1ccc(NS(=O)(=O)c2cc3c(cc2N(C)C)NC(=O)CC3)cc1C | . | . | . | . | . | -7% | .
COc1cc(=O)n2c(c1C(=O)N(C)Cc1nonc1C)CCN(Cc1ccccc1F)CC2 | . | . | -3% | . | . | . | .
Cc1ccc(N2NC(=O)/C(=C/c3ccc(-c4ccc(Cl)c(C(=O)O)c4)o3)C2=O)cc1 | 2% | -15% | 4% | ? | ? | ? | .
CCCCc1c(Cc2ccccc2)ncn1CCc1ccccc1OC | . | . | . | -67* | -13% | . | 2%
O=S(=O)(O)OCC1OC(COS(=O)(=O)O)(C2(OS(=O)(=O)O)OC(CO)C(OS(=O)(=O)O)C(OS(=O)(=O)O)C2OS(=O)(=O)O)C(OS(=O)(=O)O)C1OS(=O)(=O)O (stereo not given) | . | . | -2% | . | . | . | .
Cc1cnc(-n2ncc(C(=O)N(C)C3CCOC3)c2-c2cccs2)nc1-c1ccc(F)cc1 (stereo not given) | . | . | 0% | . | . | . | .
NS(=O)(=O)c1ccc(CCNC(=O)C2Cc3ccccc3CN2C(=O)c2ccco2)cc1 (stereo not given) | 7% | 10% | -4% | -19 | -17% | 13% | .
SMILES | FEN1 inh | PGK inhibitor | GRP78 ERSR act | PI5P4Ka inh | WRN helicase inh | Pin1 inh | ADP-Glo interf
N#CC1=C2SCN(c3ccccc3)CN2C(=O)CC1c1c(Cl)cccc1Cl (stereo not given) | 79µM* | -6% | -4% | -75* | 1% | 0% | -6%
CC(C)(C)OC(=O)NCC(=O)NNC(=O)c1cc2ccccc2[nH]1 | . | . | . | . | . | 1% | .
CCN1CCN(C(=O)c2cnn(-c3ncc4c(n3)-c3ccccc3CCC4)c2COC)CC1 | . | . | -3% | . | . | . | .
Oc1cc(-c2nc3ccccc3s2)cc2c1OCCN(Cc1cccn1-c1ccc(Cl)cn1)C2 | . | . | -3% | . | . | . | .
CCn1c(=O)[nH]c(=O)c2c(N)c(C(=O)c3cc(F)ccc3F)sc21 | -2% | -4% | -5% | -64* | -8% | -11% | -8%
NC(=O)c1c(NC(=O)c2ccccc2)sc2c1CCC2 | -2% | -1% | ? | -51* | -12% | 4% | -2%
CC(=O)Nc1cc(C(=O)N2CCSCC2)cc2ncn(CCc3ccccn3)c12 | . | . | -4% | . | . | . | .
O=C(CSc1nc2[nH]c(=O)cc(O)c2s1)Nc1ccc(Cl)c(C(F)(F)F)c1 | 11% | -5% | -1% | -54* | -5% | 28% | 2%
COc1cccc(-c2cc3c(c(OC)c2)OCCN(S(=O)(=O)c2ccccc2OC(F)(F)F)C3)n1 | . | . | -2% | . | . | . | .
COc1ccc(C2Oc3ccccc3C(=O)N2Cc2ccccc2)cc1COc1ccc(NC(C)=O)cc1 (stereo not given) | . | . | . | . | . | 11% | .
Cc1cccc2c(C(=O)N3CCN(C(=O)c4ccco4)CC3)cc(-c3cccc(Br)c3)nc12 | -9% | 0% | -3% | -53* | ? | 13% | 7%
Cc1ccc(Nc2nc(NCc3ccco3)c3ccccc3n2)cc1 | -30% | 1% | -7% | . | -22% | 6% | -2%
S=c1[nH]nc(CNc2cccc(Cl)c2)o1 | -2% | 0% | -6% | -10 | 5% | -2% | .
CC(C)(C)NC(=O)Nc1ccc(Cn2cc(C(F)(F)F)ccc2=O)cc1 | 0% | 7% | 5% | -55* | -15% | -2% | -1%
CC(C)(C(=O)N1CCC1(C)C(=O)NS(=O)(=O)c1ccc(C#N)cc1)c1ccccc1 (stereo not given) | . | . | 1% | -25 | 4% | . | -4%
COC(=O)c1ccccc1-c1cc(C)cc2c1OC(CNC(=O)c1cc(C)on1)C2 (stereo not given) | . | . | 5% | . | . | . | .
Cc1ccc(C2CC(=O)N3CN(Cc4ccco4)CSC3=C2C#N)cc1 (stereo not given) | -11% | -2% | -4% | . | -3% | -18% | .
CC(C)(C)c1csc(NC(=O)c2ccc3nccnc3c2)n1 | -6% | -9% | 1% | -52* | -3% | 8% | -5%
CC(NC(=O)c1sc2cc([N+](=O)[O-])ccc2c1Cl)C(C)(C)C (stereo not given) | -5% | i | -1% | -52* | ? | -17% | -3%
CCOC(=O)Nc1ccc2c(CN3C(=O)NC(CC)(CC)C3=O)cc(=O)oc2c1 | -6% | -7% | 3% | -21 | -10% | -4% | .
